From ChEMBL document CHEMBL4513160, “CO-ADD screening of MMV (CH) - Small Polar Library” come the findings set out here.

Each structure is given as a SMILES string. Screen size: about 21,000 compounds; fewer than 10 showed an effect of 50% or more. Not all results are given here. Entries with a potency or affinity are not part of this list.

The subject of the assay is Acinetobacter baumannii. The following applies: Concentration 300 ug.mL-1; ASSAY_TEST Inhibition of Bacterial Growth; detection method Absorption (OD600); MEDIA CAMHB; plate type 384well; NBS; CORNING #3640; time 18 hr.
The Inhibition is the change of the read-out against control, counted positive when it falls. For `CC(C)Oc1ncc(C(=O)N2CCC(O)CC2)cc1Cl`, the Inhibition turned out to be 1.14%. In the case of `C[C@H](N)c1cccc(OCCN(C)C)c1`, the Inhibition was found to be 5.56%. As for `C[C@@H]1CN(CCC(=O)NC2CCCC2)CC[C@]1(C)O`, the Inhibition amounted to 3.95%. As for `O=S(=O)(CCN1CCN(c2nccs2)CC1)C(F)(F)F`, the figure is 11.95%; as for `CS(=O)(=O)C[C@H]1CCCN1`, 4.73%. Regarding `CN(C(=O)c1ccc2c(c1)NC(=O)CS2)C1CCCC1`, the Inhibition worked out at 10.76%. Turning to `CN(C(=O)CCn1cccn1)C1CCS(=O)(=O)C1` (configuration not stated), the Inhibition is given as 0.97%. In the case of `NCCNS(=O)(=O)c1ccc(F)cc1C(F)(F)F` it was 9.19%. On to `CCn1cc(Br)c(C(C)=O)n1`, for which the Inhibition is 15.72%.

As for `CCc1nccn1CCNC(=O)Cc1nonc1C`, the Inhibition came out at 6.19%. As for `O=C(Nc1ncccc1O)c1cnns1`, the figure is 5.13%; as for `CN(C)CC[C@H](O)c1cccs1`, 11.43%; as for `Cc1occc1C(=O)N1CCC(NC(=O)C2CC2)CC1`, 4.82%. For the molecule `CC(=O)c1cccc(COC(=O)c2cccnc2)c1`, the Inhibition is recorded as 12%.

For `CC(C)c1noc(CN(C)C(=O)C2=NNC(=O)CC2)n1`, the Inhibition was -1.48%. As for `CSCC(=O)N1CCN(S(=O)(=O)N2CCOCC2)CC1`, the figure is -0.38%; as for `CCSc1nccc(N)n1`, 18.01%; as for `CS(=O)(=O)NCCc1nc2c(s1)CCCC2`, 6.5%. As to `CNC(=O)c1cccc(NCc2cccnc2)n1`, the Inhibition is 1.67%.

`CCN(C(=O)C(C)O)C1CCCCC1` (configuration not stated): the Inhibition is 7.15%. In the case of `CN(Cc1ccc(Oc2ccccc2)cc1)C(=O)CN`, the Inhibition came to 13.35%. In the case of `Cn1cc(S(=O)(=O)NCc2ccco2)cn1` it was -0.88%; in that of `O=C1CCCc2sccc2N1`, 14.86%. As for `CCCS(=O)(=O)N1C[C@@H](CN(C)CCO)[C@@H](CO)C1`, the figure is 1.24%; as for `CNC(=O)c1ccc(CNC(=O)c2ccoc2C)cc1`, 5.87%; as for `COc1ccc(NC2CC(=O)N(C)C2=O)cc1OC` (configuration not stated), 5.58%.

Consider `CCN1CCCC1CNC(=O)c1csc(NC(C)=O)n1` (configuration not stated), for which the Inhibition is reported as -0.07%. As for `NCC(=O)NCCN1CCCCC1`, the figure is 9.69%.

In the case of `CCn1nnnc1NCc1sccc1C`, the Inhibition is listed as 11.07%. As for `CCOc1ncccc1C(=O)OC(C)C(=O)NC1CC1` (configuration not stated), the figure is 0.66%; as for `O=C(Nc1cccc(Cl)c1Cl)C1CCS(=O)(=O)C1` (configuration not stated), -2.85%.

With `CC(=O)c1cc[nH]c(=O)c1`, the Inhibition turned out to be 3.77%. Consider `O=C(CNC1CC1)NC[C@H]1CCc2ccccc2O1`, for which the Inhibition is recorded as 0.42%. In the case of `Cc1ccc(CN(C)CC(=O)NCCC#N)o1` it was 4.14%; in that of `COc1ccc(CC(=O)NCC(C)C)c(OC)c1`, 9.02%; in that of `CCCn1nnnc1CSCc1ccccn1`, 1.73%. As for `CCCOc1ccc2c(c1)CCN(C(=O)C(C)N)C2` (configuration not stated), the Inhibition was 14.38%.
